Holding throughout (experiment): NCI-60 one-dose screen, 48 h (100 = growth as untreated, 0 = no growth, -100 = all killed)
Common to all, as to conditions: 10 µM unless noted

Assay [1] has as its system HCT-15 colon.
In assay [2] the test system is HT29 colon.
Assay [3] has as its system SNB-75 CNS.
Assay [4] relates to SNB-19 CNS.
In assay [5] the test system is U251 CNS.
Assay [6] deals with PC-3 prostate.
Assay [7] deals with SK-MEL-5 melanoma.
In assay [8] the test system is UACC-62 melanoma.
In assay [9] the test system is LOX IMVI melanoma.
Assay [10] deals with SK-MEL-28 melanoma.
In assay [11] the test system is SK-MEL-2 melanoma.
The test system of assay [12] is EKVX NSCLC.
Assay [13] concerns SN12C renal.
Assay [14] deals with UO-31 renal.
Assay [15] deals with TK-10 renal.
The test system of assay [16] is ACHN renal.
The subject of assay [17] is CAKI-1 renal.
For assay [18], the system named is A498 renal.
Assay [19] relates to CCRF-CEM leukemia.
In assay [20] the test system is MOLT-4 leukemia.

Compounds without any hit were thinned out: in the full panel of roughly 83,000, 20% have a hit.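 Treatment: one concentration, 48 hours, 96-well format. Scoring: percent growth, with anything below 10 considered active.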 Unmarked numbers belong to inactive results. Active and inactive are the calls of the source.

With `C=CCc1c2c(c(OC)c3ccoc13)C(=O)/C(=C/c1ccccc1OC)O2`, the growth in [1] is 45.2%; in assay [2], 44.6%; in assay [3], 35.8%; in assay [4] it was 73%; in assay [5], 46.2%; in [6], 55.2%. Also, the growth in assay [7] is 98%; in [8], 46.4%; in [9], 38.3%; in assay [10], 81.1%; in assay [11], 58.4%; in [12] it was 60.6%. In addition, the growth was 62.1% in assay [13]; 65.7% in assay [14]; 52.9% in assay [15]; 59.3% in assay [16]; 38.4% in [17]; 46.2% in assay [18]. Besides, the growth in assay [19] was 37.5%; in [20], 45.8%.

As to `CN(C)C1CCN(Cc2ccc(NC(=O)c3cncc(C#Cc4cnc(N)c5ncccc45)c3)cc2C(F)(F)F)CC1`, the growth in [1] is 53.2%; in assay [2], 19.3%; in assay [3] it was 127%; in [4], 97.8%; in assay [5], -51.5% (active); in assay [6] it was 80.6%. The growth in [7] is 50.6%; in [8], 91.5%; in [9], 63.7%; in assay [10], -53.9% (active); in [11] it was 79.9%; in [12] it was 93.5%. Further, the growth was 93.1% in [13]; 89.3% in assay [14]; 128% in assay [15]; -90.9% (active) in assay [16]; 78.4% in assay [17]; 85.2% in assay [18]. In addition, the growth was 4.13% (active) in assay [19] and 24.7% in [20].

On to `C=CCn1cc(-c2nc3ccccc3s2)c2cc(-c3ccc4c5c(cccc35)C(=O)N(N)C4=O)ccc21`, for which the growth was 98% in assay [1]; 105% in assay [2]; 85.1% in assay [3]; 97.2% in assay [4]; 104% in assay [5]; 88.2% in assay [6]. Besides, the growth is 96.5% in assay [7]; 86.9% in assay [8]; 95.9% in assay [9]; 109% in assay [10]; 102% in assay [11]; 82.1% in assay [12]. The growth in assay [13] is 92.1%; in assay [14], 61.3%; in assay [15], 152%; in [16], 92%; in assay [17], 75.1%; in assay [18], 106%. Further, the results for the growth in assay [19] and in [20] were 104% and 96.5%, respectively.

Consider `C[C@@H]1CCC[C@H]1CC(N)C(=O)O` (stereo not given in full), for which the growth in assay [1] was 90.6%; in assay [2], 116%; in assay [3], 103%; in assay [4], 117%; in assay [5], 114%; in [6] it was 96.8%. The growth in assay [7] is 98.5%; in assay [8], 116%; in assay [9] it was 91.3%; in assay [10] it was 108%; in [11], 132%; in [12], 98.4%. For the same compound, the growth in assay [13] was 114%; in assay [14] it was 99%; in [15], 130%; in assay [16] it was 99.5%; in assay [17] it was -76.8% (active); in [18], 97.9%. Moreover, the figures for the growth in assay [19] and in assay [20] were 104% and 114%, respectively.

As to `C#COc1cccc(Nc2ncnc3ncc(NC(=O)CCl)cc23)c1`, the growth in [1] is -30.3% [6.25 µM] (active); in assay [2], -65.2% [6.25 µM] (active); in assay [3] it was 49.5% [6.25 µM]; in [4], 20% [6.25 µM]; in assay [5], -73.3% [6.25 µM] (active); in [6] it was 20.6% [6.25 µM]. For the same compound, the growth in assay [7] was 47.1% [6.25 µM]; in [8], 27.2% [6.25 µM]; in assay [9], -94.2% [6.25 µM] (active); in assay [10] it was 55.4% [6.25 µM]; in assay [11], 24.5% [6.25 µM]; in assay [12], 57.1% [6.25 µM]. In addition, the growth in [13] was 3.98% [6.25 µM] (active); in [14] it was -68.1% [6.25 µM] (active); in assay [15], -24.2% [6.25 µM] (active); in assay [16], 7.63% [6.25 µM] (active); in [17], 36.4% [6.25 µM]; in assay [18], 61.8% [6.25 µM]. Also, the growth in assay [19] was 23.2% [6.25 µM]; in [20], 50.4% [6.25 µM].

On to `S=C(Nc1ccc(-c2nc(N3CCOCC3)c3cccn3n2)cc1)Nc1cccnc1`, for which the growth was 18.4% in assay [1]; 22.8% in assay [2]; 36.5% in assay [3]; 32.2% in assay [4]; 31.7% in assay [5]; 16.4% in [6]. Moreover, the growth is 58.2% in assay [7]; 25.4% in [8]; 30.8% in [9]; 45.9% in assay [10]; 43.5% in assay [11]; 46.7% in assay [12]. The growth in assay [13] was 28.8%; in assay [14] it was 15.1%; in [15], 21.4%; in assay [16] it was 37.3%; in assay [17], 60.6%; in assay [18], -13.3% (active). Also, the figures for the growth in assay [19] and in assay [20] were 22.1% and 36.8%, respectively.

In the case of `Clc1ccc(Nc2nnc(COc3ccccc3)c3ccccc23)cc1`, the growth in [1] was 4.45% (active); in assay [2], 1.32% (active); in assay [3], 13.1%; in assay [4], 22%; in assay [5] it was -12.7% (active); in assay [6], -0.2% (active). Also, the growth in assay [7] was -96.1% (active); in [8] it was -27.7% (active); in [9], -62% (active); in assay [10], 4.73% (active); in assay [11] it was -26.5% (active); in assay [12], 6.53% (active). Further, the growth was 17% in [13]; -12.3% (active) in [14]; -17.5% (active) in [15]; 3.37% (active) in [16]; 15.4% in assay [17]; -17.3% (active) in [18]. The figures for the growth in assay [19] and in assay [20] were 1.06% (active) and -32.6% (active), respectively.
